Screening data deposited in PubChem by The Scripps Research Institute Molecular Screening Center.
An excerpt weighted towards active compounds, which were near 4.2% of everything screened.
DAX1 StAR inh = inhibitors of DAX1 repression of SF-1 activated StAR promoter. HEK293T StAR-luciferase reporter, SF-1/DAX-1 repression relief. inhibition, % at 6.8 µM. hit rate 1.1% among 370,000. AID 652010;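 active means inhibition above the mean over all tested compounds plus 3 SD, cut at about 3.6% in these data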;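 further: 0% = DAX-1 cells with DMSO and 100% = cells lacking DAX-1 with DMSO; higher inhibition means more luminescence from relief of DAX-1 repression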
ssDAF12 agonist = activators of S. stercoralis DAF-12 nuclear receptor | hit rate 1% among 370,000 | activation, % at 6.8 µM | HEK293 ssDAF-12/GRIP1 lit1-tk-luc reporter, luminescence; % of 3 µM dafachronic acid response;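 active means activation above the mean over all tested compounds plus 3 SD, cut at about 0.9% in these data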;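 further: 0% = DMSO-only wells and 100% = 3 µM delta7-dafachronic acid wells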
hgDAF-12 ag = hgDAF-12 agonism, primary luciferase screen; hit rate 1.8% among 370,000; HEK293 GAL4-hgDAF12 UAS-luciferase reporter, agonist luminescence; normalized to butyrate control; activation, % at 6.8 µM;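 active means activation above a cutoff set at the mean of all screened compounds plus 3 SD, cut at about 10% in these data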;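 further: 0% = DMSO wells and 100% = sodium butyrate wells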
SMARCA2 activ = SMARCA2 function activation, primary screen; MG213 cells, MMTV-luciferase reporter, dexamethasone, overnight; activation, % at 9.1 µM; hit rate 1% among 370,000; in the data active means activation above about 7.8%;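 further: 0% = vehicle wells and 100% = reference activator wells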
hcDAF-12 act = activators of H. contortus DAF-12 nuclear receptor | activation, % at 6.8 µM | hit rate 1.4% among 370,000 | HEK293 hcDAF-12 lit1-tk-luc reporter, luminescence; 0% DMSO, 100% Δ7-dafachronic acid;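 active means activation above the mean of all tested compounds plus 3 SD, cut at about 5.5% in these data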;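 further: 100% = response to 3 µM Δ7-dafachronic acid high control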
DAX1 inh confirm = NR0B1 (human) inhibition, confirmation; HEK293T StAR-promoter luciferase reporter, SF-1/DAX-1 repression; inhibition, % at 6.8 µM; shares compounds with DAX1 StAR inh; AID 652134; hit rate 87% among 2,400;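 active means inhibition above the average of every tested compound plus 3 SD, cut at about 3.8% in these data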;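 further: 0% = DAX-1 cells with DMSO and 100% = no DAX-1 control cells with DMSO; active compounds raise luminescence by relieving repression of the StAR reporter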
Target sequence (P51843 whole entry, looked up): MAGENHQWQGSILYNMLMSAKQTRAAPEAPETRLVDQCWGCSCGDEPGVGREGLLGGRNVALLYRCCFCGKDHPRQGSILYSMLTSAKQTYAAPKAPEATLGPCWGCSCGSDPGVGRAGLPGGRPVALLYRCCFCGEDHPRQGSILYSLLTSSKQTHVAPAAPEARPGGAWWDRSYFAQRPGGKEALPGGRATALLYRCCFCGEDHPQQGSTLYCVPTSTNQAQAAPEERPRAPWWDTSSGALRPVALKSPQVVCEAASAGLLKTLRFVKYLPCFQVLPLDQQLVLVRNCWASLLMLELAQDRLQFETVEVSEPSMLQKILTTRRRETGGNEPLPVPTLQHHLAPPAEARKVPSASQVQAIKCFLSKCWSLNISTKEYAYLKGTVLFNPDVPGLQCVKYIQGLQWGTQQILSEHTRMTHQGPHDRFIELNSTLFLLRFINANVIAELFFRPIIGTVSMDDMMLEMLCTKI
SF1 mutant ctr = counter-screen for DAX1 inhibitors: nonselective inhibitors with SF-1 AF2 mutant; AID 652136; hit rate 78% among 2,400; HEK293 StAR-luciferase, luminescence; shares compounds with DAX1 StAR inh; inhibition, % at 6.8 µM;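 active means inhibition above the mean of all tested compounds plus 3 SD, cut at about 3% in these data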;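 further: 0% = DAX-1 transfected cells with DMSO and 100% = cells without DAX-1 with DMSO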
* marks the source's active call; other numbers are inactive results; · = no result shown.

SMILES	DAX1 StAR inh	ssDAF12 agonist	hgDAF-12 ag	SMARCA2 activ	hcDAF-12 act	DAX1 inh confirm	SF1 mutant ctr
Cc1ccc(CN(C)C[C@H]2OCc3cnnn3CCCC(=O)N([C@H](C)CO)C[C@@H]2C)cc1	0.3	-0.4	0.8	1.6	-0.1	·	·
COc1ccc(CN(CCN2CCOCC2)C(=O)c2ccccc2C)cc1OC	-0.1	-0.7	0.0	-4.1	-2.6	·	·
Cc1ccc(NC(=O)CCC(=O)c2cccs2)c(Br)c1	8.0*	-0.2	7.1	2.4	3.0	7.6*	5.5*
C#CCN(C[C@H]1[C@H](OC(=O)Nc2cccs2)[C@H](OC(=O)Nc2cccs2)C[C@H]2C(=O)N(c3ccccc3)C(=O)[C@@H]12)S(=O)(=O)c1ccc(C)cc1	4.6*	-1.0	-3.1	-3.7	-1.7	-0.4	-0.4
O=S1(=O)N[C@@H](Cc2ccccc2)COc2cc(N3CCOCC3)ccc21	-0.7	-0.6	0.8	0.5	-1.4	·	·
COc1cccc2cc3c(nc12)C[C@@H]1CCCC(=O)N2CCC[C@@]12C3	·	-1.3	-0.3	·	-2.1	·	·
COC(=O)c1ccc(NC(=O)C(=O)c2cccn2C)cc1	6.9*	0.4	18.2*	7.3	5.1	15.1*	7.3*
COc1cc(SC)ccc1C(=O)NNC(=O)c1cc(C)oc1C	11.8*	0.3	12.8*	3.9	3.5	6.9*	5.0*
CSc1nc(/C=C2\C=Nc3ccccc32)c(O)n1C	-0.1	0.9*	7.8	5.8	6.4*	·	·
CCOC(=O)c1sc2nc(C)cc(-c3ccccc3)c2c1N	-0.7	-1.7	-1.3	-1.7	-1.9	·	·
O=C(CCC1CCCC1)NNC(=O)c1cc2ccccc2cc1O	0.1	-0.7	-1.7	-1.4	1.0	·	·
CC(C)(C)c1ccc(C(=O)Nc2nnc(SCC(=O)NCC3CCCO3)s2)cc1 (stereo unspecified)	11.3*	-0.2	9.7	4.2	5.5	8.9*	6.1*
Nc1n[nH]c(N)c1N=Nc1cccc(F)c1	0.6	-0.2	4.0	-1.1	-0.4	·	·
Cc1cc(OCc2cc(C(=O)N3CCCCCC3)no2)cc(C)c1Cl	5.5*	0.5	7.7	3.4	3.6	7.1*	4.1*
COC(=O)c1cc(-c2cc3ccccc3o2)c(=O)n2c1CCC2	0.3	-0.1	3.8	-2.5	1.9	·	·
O=C(Cc1ccccc1Cl)Nc1nc2ccccc2[nH]1	0.2	-0.2	1.9	0.8	6.0*	·	·
COc1cc(C)ccc1OCc1cc(C(=O)N2CCN(C3CCCCC3)CC2)no1	5.7*	-0.5	10.5*	3.0	3.2	5.7*	3.8*
Cc1ccc(C(=O)N2c3ccccc3CC2C)o1 (stereo unspecified)	5.4*	-0.4	12.5*	7.7	3.0	7.5*	6.5*
Cc1cccc(C)c1-n1nnnc1C1(C)CCC(=O)N1CC1CCCCC1 (stereo unspecified)	-0.9	-1.4	0.3	-4.4	1.0	·	·
CC(C)(C)NC(=O)C(c1ccccc1F)n1c(=O)c(-c2ccco2)nc2ccccc21 (stereo unspecified)	4.3*	-1.2	1.5	2.2	0.9	·	·
COC(=O)[C@]12C[C@H](CC(=O)N3CCC(c4ccccc4)CC3)C(=O)N(Cc3ccco3)C1=C[C@H](C(C)C)O[C@@H]2C1CC1	-1.2	-0.1	-3.0	-2.2	-3.5	·	·
Cc1cccc(C)c1-n1nnnc1C(c1ccccc1OC(F)(F)F)N1CCN(C/C=C/c2ccccc2)CC1 (stereo unspecified)	4.7*	-0.8	5.7	-5.7	-0.8	-3.5	-1.1
O=C(Nc1ccc2c(c1)OCO2)c1cc(C2CC2)on1	7.0*	-0.1	8.9	5.0	4.1	13.0*	7.8*
COCCNC(=S)N(C)[C@H]1C[C@H]2c3[nH]c4c(-c5ccc6c(c5)OCO6)cccc4c3CCN2C(=O)[C@H]1[C@H](C)O	-1.5	-1.1	-2.1	-4.9	-1.3	·	·
O=c1c2cc(Br)ccc2nc(-c2ccc(Cl)cc2)n1O	0.1	-0.2	1.3	-1.4	-0.5	·	·
SMILES	DAX1 StAR inh	ssDAF12 agonist	hgDAF-12 ag	SMARCA2 activ	hcDAF-12 act	DAX1 inh confirm	SF1 mutant ctr
Clc1ccc(OCCOc2ccc(Br)nc2Br)c(Cl)c1	·	-1.9	6.0	·	-2.0	·	·
COc1cc(C)ccc1OCc1cc(C(=O)N2CCCCCCC2)no1	4.6*	0.6	9.0	2.1	1.7	5.4*	3.5*
Cc1ccc(OCc2cc(C(=O)N3CCN(C4CCCCC4)CC3)no2)cc1C	6.4*	-0.6	4.2	3.7	1.5	6.5*	4.1*
Cc1c(C(=O)Nc2ccccn2)sc2nc3n(c(=O)c12)CCC3	8.8*	-0.4	6.5	2.4	4.5	9.8*	6.1*
COC(=O)[C@H](CC(C)C)N(CCCc1cn(Cc2ccc(C)cc2)nn1)S(=O)(=O)c1ccccc1Br	-2.6	-1.3	0.0	-1.8	-4.5	·	·
COc1cc(C)ccc1OCc1cc(C(=O)NCc2ccncc2)no1	4.7*	0.4	10.5*	6.8	1.8	5.3*	3.0*
CCOCC(=O)NC1CCc2cc(OC(=O)COCC)c(OC)c(OC)c2-c2ccc(SC)c(=O)cc21 (stereo unspecified)	4.5*	-0.8	-3.7	6.0	1.1	17.2*	-5.8
COc1ccc(/C=N/Nc2ncccc2[N+](=O)[O-])c(OC)c1	5.0*	-0.2	8.9	4.2	5.2	15.4*	8.9*
COC(=O)[C@]12C[C@H](CC(=O)NCc3ccc(OC)c(OC)c3)C(=O)N(Cc3ccco3)C1=C[C@H](C(C)(C)C)O[C@@H]2C	-0.1	-0.7	0.5	-1.0	-0.6	·	·
COc1ccccc1C(=O)N1CCCC1(C#N)c1ccccc1 (stereo unspecified)	-0.1	-1.4	-0.1	-0.2	-0.2	·	·
Cc1ccc(N=C/C(C(=O)C(F)(F)F)=C(\O)c2cccs2)cc1	4.5*	0.5	5.4	4.5	6.5*	18.4*	6.2*
COc1ccc(Nc2nc(N)nc(CSc3nnc(N)s3)n2)cc1	0.5	0.2	3.6	5.8	1.7	·	·
O=C(c1ccccc1Cl)N1CCSCCS1(=O)=O	-0.2	-1.8	-4.5	-4.8	0.2	·	·
CCCC1CCC2(CC1)CCC2OC(=S)Nc1ccc(N(C)C)cc1 (stereo unspecified)	·	-0.4	-1.3	·	-1.4	·	·
CCN1CCc2nc(NC(=O)Cc3ccc4c(c3)OCCO4)sc2C1	-0.4	-0.3	1.4	0.3	-0.3	·	·
O=C(CCS(=O)(=O)c1ccccc1)N1CCN(c2ccccc2F)CC1	7.0*	-0.4	12.8*	3.7	3.5	7.6*	3.1*
Cc1cc2ncc(C(=O)N=CN(C)C)cn2n1	1.7	-1.4	1.5	0.4	-0.1	·	·
COc1cccc(NC(=O)Nc2ccc3c(c2)OCO3)c1	8.4*	-0.1	9.6	1.5	2.9	6.2*	4.9*
Cc1cc(C)c(NC(=O)c2ccc3nccnc3c2)c(C)c1	-1.4	-1.0	-1.2	-0.7	-1.1	·	·
